Assay outcomes: PubChem BioAssay, National Center for Advancing Translational Sciences (NCATS)
An excerpt weighted towards active compounds, which were near 4.6% of everything screened.
Lassa entry inh – inhibitors of Lassa virus binding or cell entry; Lassa virus pseudotype entry inhibition, cell reporter; Potency, µM (doses to about 37.9 µM), hits mostly inhibitors; actives 1.2% (n = 300,000); calls by dose curve; tested in HEK293 cells; further: nearly all actives have a fitted effect of over 50% in size
VACV mCherry inh – vaccinia inhibition (mCherry reporter); AID 720579; Potency, µM (titrated, usually from 36.5 µM), actives largely listed as inhibitors; actives 0.63% (n = 310,000); Vaccinia virus mCherry reporter infection, fluorescence; calls by dose curve; tested in A549 cells; further: nearly all actives have a fitted effect of over 35% in size
VACV Venus inh – inhibitors of vaccinia virus (Venus reporter); Vaccinia virus Venus reporter expression, fluorescence; Potency, µM (doses to about 36.5 µM), most hits filed as inhibitors; actives 0.46% (n = 330,000); AID 720580; calls by dose curve; tested in A549 cells; further: nearly all actives have a fitted effect of over 30% in size
MARV entry inh – inhibitors of Marburg virus binding or cell entry | Marburg virus pseudotyped entry inhibition, cell reporter | Potency, µM (top dose mostly 37.8 µM), most hits filed as inhibitors | actives 1.8% (n = 300,000); calls by dose curve; tested in HEK293 cells
HCV inh – inhibitors of hepatitis C virus infection; actives 3.4% (n = 340,000); AID 651820; Huh7.5.1 HCVcc-Cre infection, luciferase reporter, 44 h; Potency, µM (top dose mostly 41.8 µM), hits mostly inhibitors; active means well fitted inhibition curve with a large enough effect; inconclusive means small, poorly fitted or top-dose-only effect, or another doubt; inactive means no such curve, though single readings can be large or run the other way
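A cell-based infection assay in which seeded cells (1,000 per well) receive test compound after 4 h, are inoculated with HCVcc-Cre at approximately 0.5 moi, and are incubated 44 h before luminescence detection.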
Hits are given with their value; - = inactive; ? = inconclusive; . = no result shown; [ ] = dose if it differs, or a comment.

SMILES	Lassa entry inh	VACV mCherry inh	VACV Venus inh	MARV entry inh	HCV inh
Cc1ccc(N(Cc2ccccc2)C(=O)c2cc(S(=O)(=O)N3CCOCC3)ccc2Cl)cc1	?	-	-	?	?
Cc1cccc(Oc2ccc(S(=O)(=O)N3CCCCC3)cc2N)c1	?	.	.	-	13µM
CC1CCCN(CCOCCOc2ccc(Cl)cc2Br)C1 (stereo not drawn)	?	.	.	4.61µM	-
CCn1c(-c2cccc(OC)c2)nc2cc(NC(C)=O)cc(C(=O)N3CCC[C@H]3C(=O)OC)c21	.	-	-	.	.
CC(C)N1CCc2c(sc(NC(=O)c3ccc4ccccc4c3)c2C(N)=O)C1	.	.	.	.	8.91µM
CCC1(C2CCN(C(=O)c3csc(C(C)=O)c3)CC2)NC(=O)N(CCc2scnc2C)C1=O (stereo not drawn)	.	-	-	.	.
Cn1nc(C(=O)NCCN2Cc3ccccc3OC(c3ccsc3)C2)c2ccccc2c1=O (stereo not drawn)	.	-	-	.	.
CCCN(Cc1cc2cccc(C)c2[nH]c1=O)C(=O)c1cccc(Cl)c1	?	-	-	-	.
Cc1ccccc1OCCCC(=O)Nc1nccs1	-	-	-	-	11µM
Cc1oc2ncn(C)c(=O)c2c1C(=O)NCCCN1CCCCC1C (stereo not drawn)	-	-	-	.	.
CN(Cc1nc(Cc2ccccc2F)no1)CC1(N2CCOCC2)CCCCC1	-	-	-	?	-
COc1ccc(-[n+]2c(C)cc(/C=C3\Sc4ccccc4N3C)cc2C)cc1	.	.	.	.	1.1µM
Cc1cc(/C=C2/SC(=S)N(c3ccc([N+](=O)[O-])cc3)C2=O)c(C)n1-c1cccnc1	-	.	.	-	2.5µM
COCC1=NC2C(=O)N(C)C(=O)N(CC(C)C)C2=N1 (stereo not drawn)	.	.	.	-	.
Cc1cc(C)cc(OCC(=O)N/N=C/c2ccc([N+](=O)[O-])o2)c1	?	?	?	?	11µM
O=S(=O)(c1ccccc1)N1CCN(C(=S)NC2CCCC2)CC1	-	-	-	-	-
O=C(C1CCC1)N1CCCc2cc(S(=O)(=O)N3CCN(c4cccc(Cl)c4)CC3)ccc21	?	-	-	.	.
COc1ccccc1NC(=O)NCc1ccccc1F	-	.	.	-	-
Cc1ccc(-c2nc3ccccc3[nH]2)s1	?	-	-	13µM	?
O=C(CCS(=O)(=O)c1nc(-c2cccs2)cc(C(F)(F)F)n1)Nc1ccc(OC(F)(F)F)cc1	?	-	-	?	.
CN1C2CCC1CC(OC(c1ccccc1)c1ccc(Cl)cc1)C2 (stereo not drawn)	.	.	.	3.2µM	.
O=C(NCCCN1CCc2ccccc2C1)C1CCN(c2nnc(-n3cccc3)s2)CC1	-	-	-	14.6µM	?
COc1ccc(OC)c(CCNC(=O)CS(=O)(=O)Cc2nc(-c3ccc(C)cc3)oc2C)c1	-	.	.	-	3.55µM
COc1ccccc1N(C)S(=O)(=O)c1ccc(C(=O)NC2CCCCC2)cc1	10µM	-	-	-	-
COc1ccc2cc(-c3nnc(Nc4ccccc4)s3)c(=O)oc2c1	-	-	-	.	.
SMILES	Lassa entry inh	VACV mCherry inh	VACV Venus inh	MARV entry inh	HCV inh
CCCCn1c(=O)[nH]c(=O)c2c1nc(-c1ccc(OC)c(Br)c1)n2CC(C)C	?	?	?	?	10µM
Cc1cc(Cl)c(OCCOCCN2CCCC(C)C2)c(Br)c1 (stereo not drawn)	12.6µM	-	-	?	?
COC(=O)C[N+](C)(C)CC#Cc1ccccc1	5.2µM	-	-	-	-
Cc1cc(=O)c2cc(Br)ccc2n1CC(=O)NCc1ccccc1	.	.	.	.	12.6µM
NC(=O)/C=C\C(=O)Nc1cccc(C(F)(F)F)c1	?	?	-	9.2µM	?
CCCCNC(=O)[C@@H]1CC=C[C@@H]2CCN(CCCC)C(=O)[C@@H]21	.	-	-	.	.
CCN(c1cccc(C)c1)S(=O)(=O)c1csc(C(N)=O)c1	-	-	-	-	-
CC(=O)c1cccc(NC(=O)c2nc(-c3ccccc3)oc2C)c1	?	-	-	-	15.8µM
O=C1CSC(c2cn(-c3ccccc3)nc2-c2cc3ccccc3oc2=O)N1Cc1ccccc1 (stereo not drawn)	11µM	-[1.46 µM]	?	?	13µM
